A short description of assay [1]: inhibitors of TNFa-induced NFkB p65 translocation, primary screen, imaging, HUVEC, MLSMR starter and 10KST1 sets (AID 438).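 Further: compound added about 3h40 before a 20 min TNFalpha stimulation.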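 On inhibition: signal is the nuclear over cytoplasmic p65 intensity ratio per well.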 The conditions noted are these: HUVEC TNFa-induced p65 nuclear translocation; cell count: measured here: nuclei count (cytotoxicity indicator), at 2.08 µM; inhibition: at 2 µM, stronger effect = higher value, 0% TNFa-plus-vehicle, 100% no-TNFa wells.
The nature of assay [2]: reduction of polyQ htt aggregates in cells – imaging, exon1htt(103Q)mCFP cells, high-content imaging, primary screen (AID 483;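 active means visual image review flags a hit and inhibition of aggregation exceeds 20%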;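 further: compound exposure lasted 3 days before fixation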;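 on nuclei count: percent of the per-plate median nuclei count of sample wells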). The following applies: exon1htt(103Q)mCFP cell line, aggregate imaging, at 2 µM; inhibition of aggregation: stronger effect = higher value; nuclei count: measured here: cell count, toxicity.
Assay [3] is described as follows: endothelial E-selectin expression blockers – imaging, HUVEC, immunofluorescence, MLSMR starter and 10KST1 sets, primary screen (AID 487;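 active means visually confirmed hit in the image check and inhibition above 20%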;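 on inhibition: signal is fraction of cell area covered by stained E-selectin grains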;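 on nuclei count: 100% = median nuclei count of all wells on the same plate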). The following applies: HUVEC TNFalpha-induced E-selectin immunofluorescence imaging, at 2 µM; inhibition: stronger effect = higher value; nuclei count: measured here: cell number, toxicity.
The target of assay [4] is Voltage-gated potassium channel subunit beta-2 (Rattus norvegicus) (UniProt P62483). The assay can be described thus: inhibitors of rat Kvbeta2 reductase activity – biochemical, NADPH fluorescence, primary screen (AID 622;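 active means fluorescence slope higher than the sample average by over 3 SD, cut at about -0.22 in these data, passing the limit was not always enough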;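 further: slope of raw intensity against log time taken from 70 to 1610 s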). The conditions noted are these: recombinant KvBeta, 4-cyanobenzaldehyde reduction, at 10 µM, stronger effect = higher value.
The target is the same in assay [5]. As to the kind of experiment: enhancers of rat Kvbeta2 NADPH turnover – biochemical, NADPH fluorescence, primary screen (AID 623;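 active means NADPH fluorescence slope more negative than the mean of all samples by about 3 SD, 99.7% confidence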;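 further: fluorescence intensity change per second fitted from 20 to 320 s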). The following applies: Recombinant KvBeta, NADPH fluorescence decrease slope, 10 min; at 10 µM; stronger effect = lower value.
Assay [6] concerns the target Alpha-2C adrenergic receptor (Homo sapiens) (UniProt P18825). As to the kind of experiment: compounds altering alpha2C-coupled GIRK flux – cell-based, HEK293 alpha2C/GIRK1/2, thallium flux, primary screen (AID 624;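 active means fluorescence slope after compound addition differing from the mean of all screened samples at 99.7% confidence, in either direction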;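 further: slope of fluorescence ratio to pre-addition baseline per second over 15 to 24 s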). The conditions noted are these: thallium flux BTC fluorescence, at 10 µM, actives lie on both sides.
Assay [7] in a line: blockers of RIG-like receptor reporter activation – cell-based, Sendai virus stimulus, luciferase, 10K MLSCN set, TLR/RLR signaling modifier project, primary screen (AID 602276;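 active means inhibition at or above 50% at 10 µM; inactive means inhibition below 50%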;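 further: firefly luciferase from ISG56 promoter only with Renilla not read in this screen; 0% = Sendai virus plus DMSO and 100% = medium plus DMSO without virus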). The following applies: HEK293 RL24 IRF3 luciferase reporter, at 10 µM, stronger effect = higher value. A general note: Reporter assays use an easily measured gene product as a stand-in for the process of interest.

A short description of assay [8]: TLR3 IRF3 reporter activation blockers – cell-based, poly I:C stimulus, luciferase, 10K MLSCN set, primary screen (AID 602277;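 active means inhibition of the reporter signal at or above 50%; inactive means inhibition below 50%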). The following applies: HEK293-TLR3 RL24 IRF3 luciferase reporter, at 10 µM, stronger effect = higher value.

The term inhibition denotes the relative decrease from the control value, in per cent.

Calls of active or inactive are those of the source.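 How the source made its calls, unless noted: active means inhibition above 20% together with a positive visual image hit; inconclusive means visual image hit but inhibition not above 20%; inactive means no visual image hit.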

Voltage-gated potassium channel subunit beta-2 (Rattus norvegicus), sequence (P62483 whole entry, looked up): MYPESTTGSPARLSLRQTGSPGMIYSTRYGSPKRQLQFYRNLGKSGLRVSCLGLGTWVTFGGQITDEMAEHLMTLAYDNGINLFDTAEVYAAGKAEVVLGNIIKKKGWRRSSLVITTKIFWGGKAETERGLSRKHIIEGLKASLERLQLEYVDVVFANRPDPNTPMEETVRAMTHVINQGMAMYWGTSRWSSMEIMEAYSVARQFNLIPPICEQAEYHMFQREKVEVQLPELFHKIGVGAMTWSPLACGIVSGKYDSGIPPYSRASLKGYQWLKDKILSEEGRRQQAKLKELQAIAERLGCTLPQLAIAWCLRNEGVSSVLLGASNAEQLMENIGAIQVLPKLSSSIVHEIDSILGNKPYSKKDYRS
Alpha-2C adrenergic receptor (Homo sapiens), sequence (P18825 whole entry, looked up): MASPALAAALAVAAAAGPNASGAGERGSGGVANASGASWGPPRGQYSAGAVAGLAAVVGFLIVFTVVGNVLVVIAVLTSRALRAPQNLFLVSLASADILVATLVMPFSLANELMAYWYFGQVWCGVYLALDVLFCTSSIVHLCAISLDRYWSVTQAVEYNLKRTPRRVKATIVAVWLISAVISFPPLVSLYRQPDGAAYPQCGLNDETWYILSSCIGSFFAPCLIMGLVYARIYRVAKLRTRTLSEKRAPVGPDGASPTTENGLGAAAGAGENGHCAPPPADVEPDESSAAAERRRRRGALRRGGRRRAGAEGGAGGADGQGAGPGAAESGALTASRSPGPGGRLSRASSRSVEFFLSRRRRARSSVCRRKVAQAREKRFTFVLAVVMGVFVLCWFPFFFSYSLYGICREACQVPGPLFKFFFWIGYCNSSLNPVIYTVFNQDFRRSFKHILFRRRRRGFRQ

With `CCOC(=O)CSc1nnc([C@H](C)NC(=O)OC(C)(C)C)o1`, the cell count in assay [1] is 552. The inhibition is 12% (inactive) in assay [1], -35% (inactive) in assay [3], 3.34% (inactive) in assay [7] and 14.1% (inactive) in assay [8]. For the same compound, the inhibition of aggregation in assay [2] is -32.6% (inactive). In addition, the figures for the nuclei count in assay [2] and in assay [3] were 83.6% and 118%, respectively. Further, in assay [4], the fluorescence slope was -0.471 (inactive). Besides, in assay [5], the NADPH fluorescence slope is -3.4e-05 (inactive). In assay [6], the slope was 0.00421 (inactive).

As for `CCOc1ccc(S(=O)(=O)n2nc(C)cc2C)c2ccccc12`, in assay [1], the cell count came to 355. Besides, the inhibition in assay [1] is -5.4% (inactive); in assay [3], -52.3% (inactive); in assay [7], -0.884% (inactive); in assay [8] it was -17.2% (inactive). In addition, in assay [2], the inhibition of aggregation is 0.3% (inactive). For the same compound, the nuclei count came out at 108% in assay [2] and 115% in assay [3]. The fluorescence slope in assay [4] was -0.347 (inactive). Moreover, the NADPH fluorescence slope in assay [5] is 2e-05 (inactive). The slope in assay [6] is 0.00571 (inactive).

With `O=C1c2ccccc2C(Nc2ccc(F)c(Cl)c2)N1Cc1ccco1` (centres undefined), the cell count in assay [1] was 778. The inhibition was -11.6% (inactive) in assay [1], -37.8% (inactive) in assay [3], 5.4% (inactive) in assay [7] and 26.8% (inactive) in assay [8]. In addition, the inhibition of aggregation in assay [2] is -4.9% (inactive). Besides, the nuclei count in assay [2] stood at 110%; in assay [3], 105%. The fluorescence slope in assay [4] is -0.442 (inactive). The NADPH fluorescence slope in assay [5] is -5.5e-05 (inactive). Moreover, the slope in assay [6] was 0.0049 (inactive).

For `S=C(c1cccs1)N1CCCC1`, the cell count in assay [1] turned out to be 708. Further, the inhibition in assay [1] is -25.9% (inactive); in assay [3], 22.3% (inactive); in assay [7] it was -7.06% (inactive); in assay [8], 6.9% (inactive). Besides, the inhibition of aggregation in assay [2] is -3.8% (inactive). Besides, the nuclei count in assay [2] came to 105%; in assay [3], 100%. The fluorescence slope in assay [4] was -0.421 (inactive). In assay [5], the NADPH fluorescence slope was -4e-05 (inactive). Besides, in assay [6], the slope is 0.00656 (inactive).

For the compound `O=c1[nH]c(SCc2ccc(F)cc2)nc2c1cnn2-c1ccc(F)cc1`, the cell count in assay [1] was 652. For the same compound, the inhibition in assay [1] is -31% (inactive); in assay [3] it was -0.1% (inactive); in assay [7], -21.2% (inactive); in assay [8] it was -12.1% (inactive). Further, in assay [2], the inhibition of aggregation is -8.4% (inactive). Also, the nuclei count in assay [2] was 95.8%; in assay [3], 110%. In assay [4], the fluorescence slope was -0.57 (inactive). The NADPH fluorescence slope in assay [5] was 1e-05 (inactive). In addition, in assay [6], the slope is 0.00683 (inactive).

Turning to `Nn1c(SCC(=O)Nc2ccc(Oc3ccccc3)cc2)nnc1C1CC1`, the cell count in assay [1] was found to be 331. In addition, the inhibition in assay [1] is -12.3% (inactive); in assay [3] it was -57.3% (inactive); in assay [7], -8.58% (inactive); in assay [8] it was -16% (inactive). In assay [2], the inhibition of aggregation was 17.5% (inactive). In addition, the nuclei count in assay [2] was 91.2%; in assay [3], 132%. The fluorescence slope in assay [4] is -0.378 (inactive). In assay [5], the NADPH fluorescence slope is 1.7e-05 (inactive). For the same compound, in assay [6], the slope is 0.00645 (inactive).

Take `CC(C)c1ccc(NC(=O)CCNS(=O)(=O)c2cccc3nonc23)cc1`: the cell count in assay [1] was found to be 669. Moreover, the inhibition in assay [1] is -6.5% (inactive); in assay [3] it was -55.8% (inactive); in assay [7], 16.4% (inactive); in assay [8] it was 24.2% (inactive). Further, the inhibition of aggregation in assay [2] was 24.6% (inactive). Also, the nuclei count came out at 98% in assay [2] and 106% in assay [3]. Moreover, in assay [4], the fluorescence slope was -0.544 (inactive). In assay [5], the NADPH fluorescence slope is 2.2e-05 (inactive). The slope in assay [6] was 0.00564 (inactive).

Take `N#Cc1cc2c(nc1SCC(=O)Nc1sc3c(c1C#N)CCC3)CCCCC2`: the cell count in assay [1] was determined as 606. The inhibition was 5.3% (inactive) in assay [1], 32.4% (inactive) in assay [3], 1.89% (inactive) in assay [7] and -0.19% (inactive) in assay [8]. Moreover, the inhibition of aggregation in assay [2] was -0.2% (inactive). Moreover, the nuclei count in assay [2] was determined as 103%; in assay [3], 104%. The fluorescence slope in assay [4] is -0.323 (inactive). Moreover, the NADPH fluorescence slope in assay [5] was -4.1e-05 (inactive). Also, in assay [6], the slope is 0.00575 (inactive).

For `Cc1nnc2ccc(N3CCN(c4cccc(C(F)(F)F)c4)CC3)nn12`, the cell count in assay [1] amounted to 596. Besides, the inhibition is 5.5% (inactive) in assay [1], -68.3% (inactive) in assay [3], 3.49% (inactive) in assay [7] and 11.9% (inactive) in assay [8]. Moreover, the inhibition of aggregation in assay [2] is -64.5% (inactive). Besides, the nuclei count in assay [2] stood at 32.1%; in assay [3], 134%. Moreover, the fluorescence slope in assay [4] was -0.505 (inactive). Also, in assay [5], the NADPH fluorescence slope is -1.3e-05 (inactive). In assay [6], the slope was 0.00619 (inactive).

On to `O=C(CN1CCCC1)Nc1ccc(NC(=O)Nc2ccccc2)cc1`, for which the cell count in assay [1] stood at 433. For the same compound, the inhibition is -5.7% (inactive) in assay [1], -132% (inactive) in assay [3], -33.7% (inactive) in assay [7] and -54.6% (inactive) in assay [8]. In addition, the inhibition of aggregation in assay [2] is 8.5% (inactive). In addition, the results for the nuclei count in assay [2] and in assay [3] were 96.4% and 215%, respectively. Moreover, the fluorescence slope in assay [4] was -0.433 (inactive). For the same compound, the NADPH fluorescence slope in assay [5] is 7.1e-05 (inactive). Besides, in assay [6], the slope is 0.00831 (inactive).

In the case of `O=C(CSc1ncnc2c1oc1ccccc12)NCc1ccco1`, the cell count in assay [1] came to 398. The inhibition is 1.5% (inactive) in assay [1], -38.6% (inactive) in assay [3], 15.1% (inactive) in assay [7] and 25% (inactive) in assay [8]. In addition, the inhibition of aggregation in assay [2] is -6.6% (inactive). In addition, the nuclei count in assay [2] worked out at 99.3%; in assay [3], 105%. Further, the fluorescence slope in assay [4] was -0.61 (inactive). The NADPH fluorescence slope in assay [5] is -2.9e-05 (inactive). Also, the slope in assay [6] was 0.00442 (inactive).

`CC1CCN(S(=O)(=O)c2ccc3[nH]cc(C(=O)NCCN4CCOCC4)c(=O)c3c2)CC1`: the cell count in assay [1] turned out to be 697. Also, the inhibition is -3% (inactive) in assay [1], -101% (inactive) in assay [3], 8.86% (inactive) in assay [7] and 17.9% (inactive) in assay [8]. In addition, the inhibition of aggregation in assay [2] was -11.2% (inactive). The results for the nuclei count in assay [2] and in assay [3] were 104% and 106%, respectively. The fluorescence slope in assay [4] was -0.519 (inactive). Moreover, in assay [5], the NADPH fluorescence slope was -3.8e-05 (inactive). In addition, the slope in assay [6] is 0.00576 (inactive).

As to `COC(=O)Cn1c(=O)c2c(nc(Br)n2CC(=O)OC)n(C)c1=O`, the cell count in assay [1] was determined as 640. Also, the inhibition in assay [1] is 6.7% (inactive); in assay [3], 24.8% (inactive); in assay [7] it was 9.82% (inactive); in assay [8], 7.4% (inactive). Moreover, in assay [2], the inhibition of aggregation was -0.4% (inactive). Besides, the nuclei count in assay [2] is 103%; in assay [3], 101%. For the same compound, the fluorescence slope in assay [4] is -0.406 (inactive). In addition, the NADPH fluorescence slope in assay [5] is -1.4e-05 (inactive). Also, the slope in assay [6] is 0.00483 (inactive).

As to `Cc1ccc(NC(=O)c2ccco2)cc1NC(=O)CSc1nnc(-c2cccs2)n1C`, in assay [1], the cell count came to 379. Further, the inhibition in assay [1] is -5.5% (inactive); in assay [3], 24.1% (inactive); in assay [7] it was 10.8% (inactive); in assay [8] it was 14.1% (inactive). For the same compound, the inhibition of aggregation in assay [2] was 16.8% (inactive). Also, the figures for the nuclei count in assay [2] and in assay [3] were 89.1% and 98.1%, respectively. Further, the fluorescence slope in assay [4] was -0.394 (inactive). Moreover, the NADPH fluorescence slope in assay [5] was -5.8e-05 (inactive). The slope in assay [6] was 0.00449 (inactive).
